# Bioassay records from PubChem BioAssay.
# MPTP inh: mitochondrial permeability transition pore inhibitors, primary screen, biochemical, isolated mouse mitochondria, absorbance; inhibition, % at 10 µM; AID 602449, 2012; Ca2+ swelling absorbance, 30 min; 360,000 compounds, 1.4% hits;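 active = inhibition of 50% or more, scaled per plate between neutral and stimulator controls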
# CSC inhib: cancer stem cell viability inhibitors, primary screen, luminescence. cancer stem cell-like cells viability. inhibition, % at 7.5 µM. 300,000 compounds, 1.1% hits. AID 2717, 2010; in the data active = inhibition above about 75%; inconclusive = no clear call, values can overlap the other calls; tested in HMLE shEcad cells
# Gli-Sufu block: Gli-Sufu pathway antagonists, primary screen, luciferase luminescence, Sufu-KO-LIGHT cells, uHTS. Sufu-KO-LIGHT fibroblasts, Gli luciferase reporter luminescence. inhibition, % at 5 µM. 340,000 compounds, 0.74% hits. AID 588413, 2011;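 active = inhibition above about 55%, limit read from the data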
# NR3A LBD binder: binders of NR3A ligand-binding domain, primary screen, biophysical, differential scanning fluorimetry, uHTS; Glutamate receptor ionotropic, NMDA 3A (GRIN3A) ligand-binding domain; NR3A LBD differential scanning fluorimetry, Tm shift; 0% = protein alone, 100% = glycine-bound protein; Tm shift relative to glycine control, % at 25 µM; 340,000 compounds, 2.5% hits; AID 1259313, 2017;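 active = melting temperature shift of at least 10% of the positive control shift, at one fixed dose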
# Beta cell apopt: inhibitors of cytokine-induced beta cell apoptosis, primary screen, luminescence; INS-1E cytokine-induced death, ATP luminescence, 48 h; percent of positive-control rescue, neutral wells zero; protection from apoptosis, % (no concentration beside the values); 300,000 compounds, 0.8% hits;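 active = Every replicate reaches about 75%, or at least half do and their mean reaches it too, limit read from the data; inconclusive = At least half of replicates reach the limit but their mean does not; inactive = Under half of replicates reach the limit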;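 also: higher means more ATP so stronger rescue from cytokine killing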
# Mdm2 MdmX PPI: inhibitors of human Mdm2-MdmX association, primary screen, cell-based, luminescence, split luciferase, SaOS-2, uHTS. SaOS-2 split-luciferase Mdm2/MdmX complementation. inhibition, % at 8 µM. 330,000 compounds, 3% hits. AID 485346, 2010;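 active = inhibition of at least 50% at 8 µM in the primary screen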
# Target sequence (O15151 whole entry, looked up): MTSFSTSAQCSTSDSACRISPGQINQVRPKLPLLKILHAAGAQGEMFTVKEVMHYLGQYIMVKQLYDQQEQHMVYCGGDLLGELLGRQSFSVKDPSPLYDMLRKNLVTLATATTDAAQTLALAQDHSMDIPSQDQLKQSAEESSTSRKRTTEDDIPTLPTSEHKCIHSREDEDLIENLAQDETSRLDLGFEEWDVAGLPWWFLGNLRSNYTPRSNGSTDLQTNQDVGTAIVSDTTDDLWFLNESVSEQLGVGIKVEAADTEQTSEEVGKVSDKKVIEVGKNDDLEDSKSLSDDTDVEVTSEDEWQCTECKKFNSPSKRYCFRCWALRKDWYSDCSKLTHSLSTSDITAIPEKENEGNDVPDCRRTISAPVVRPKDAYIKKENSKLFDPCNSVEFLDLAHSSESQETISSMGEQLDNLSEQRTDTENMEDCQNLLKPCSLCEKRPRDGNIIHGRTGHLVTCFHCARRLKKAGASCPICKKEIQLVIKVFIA
# Target sequence (Q00987 whole entry, looked up): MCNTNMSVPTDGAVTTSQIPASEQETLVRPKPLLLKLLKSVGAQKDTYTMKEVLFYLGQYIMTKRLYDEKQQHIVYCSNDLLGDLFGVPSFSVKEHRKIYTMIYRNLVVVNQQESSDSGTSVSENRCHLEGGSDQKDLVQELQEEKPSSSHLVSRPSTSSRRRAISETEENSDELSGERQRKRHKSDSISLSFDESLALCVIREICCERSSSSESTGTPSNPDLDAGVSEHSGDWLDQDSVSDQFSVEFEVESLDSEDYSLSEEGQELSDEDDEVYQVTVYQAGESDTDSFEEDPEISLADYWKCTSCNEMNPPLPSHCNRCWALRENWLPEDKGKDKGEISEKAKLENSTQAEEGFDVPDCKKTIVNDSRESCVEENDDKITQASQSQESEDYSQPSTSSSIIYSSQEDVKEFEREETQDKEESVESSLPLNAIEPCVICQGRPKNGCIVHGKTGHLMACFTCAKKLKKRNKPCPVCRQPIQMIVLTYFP
# Mdm2 MdmX conf: Mdm2-MdmX complex disruptors, retested hits, confirmation, luminescence, single concentration; inhibition, % at 8 µM; AID 489028, 2010; shares compounds with Mdm2 MdmX PPI; 10,000 compounds, 55% hits; Mdm2-MdmX binding, luminescent assay; in the data active = inhibition above about 40%
# Full FLuc ctr: full-length luciferase signal inhibition, confirmation, counter-screen for Mdm2/MdmX interaction inhibitor project, cell-based, single concentration, SaOS-2; shares compounds with Mdm2 MdmX PPI; SaOS-2 full-length luciferase counterscreen, luminescence; inhibition, % at 8 µM; 6,200 compounds, 77% hits;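 active = mean inhibition at 8 µM reaching about 37%, which flags the compound as non-specific, limit read from the data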;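 also: p53-null SaOS-2 cells with luciferase driven by a doxycycline-inducible promoter; compound on cells about two nights before reading with doxycycline added after day one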
# Numbers stand for hits; n = inactive; u = inconclusive; x = no result shown; ! = a repeat was not active. Rows were chosen to be rich in hits. Some 6.6% of all compounds tested hit in one or more screens of this group.
SMILES,MPTP inh,CSC inhib,Gli-Sufu block,NR3A LBD binder,Beta cell apopt,Mdm2 MdmX PPI,Mdm2 MdmX conf,Full FLuc ctr
CCOC(=O)C1(Nc2nccs2)Sc2ccccc2NC1=O (centres undefined),n,n,n,n,n,56.7,62.0,58.0
Clc1ccc2c(c1)CCc1cccnc1C2=C1CCNCC1,x,x,x,x,x,61,n,x
Nc1ccc(C(=O)OCCCc2nc3cc4ccccc4cc3[nH]2)cc1,n,n,n,n,n,65,n,94
Cn1cc([N+](=O)[O-])c(C(=O)Nc2ccc(Br)cn2)n1,n,n,n,n,n,55.9,43.5,90.3
O=C1C(Cl)=C(Nc2ccc(O)cc2)C(=O)c2ccccc21,n,124,n,n,n,100,100,51
COc1ccccc1C1c2ccc3ccccc3c2Oc2ncn(CCN(C)C)c(=N)c21 (centres undefined),n,84.7,n,n,n,100.3,85.1,37.8
COc1cccc(CNC(=O)[C@H](C)NC(=O)N2CC(=O)Nc3ccccc32)c1,n,x,x,x,x,x,x,x
COc1ccc2c(c1)sc1nc(-c3ccccc3)cn12,n,91.4,n,20.3,n,83.6,69.6,113.9
CCCCN=C1SC(C(=O)Nc2sc3c(c2C(=O)OC)CCC3)C(N)=C1C(=O)N1CCOCC1 (centres undefined),n,n,n,n,n,65.9,n,x
COc1cccc(-c2nnc3sc(-c4ccc(C)cc4)nn23)c1,x,n,x,x,n,56,60,47
Nc1nc(CCl)nc(Nc2cccc3ccccc23)n1,n,n,n,n,n,97.4,98.3,61.0
Cc1nc2ccc([N+](=O)[O-])cc2[nH]1,n,x,n,n,n,n,x,x
COc1ccc(-c2csc(NC(=O)c3ccc(OCC(=O)N4CCOCC4)c(OC)c3)n2)cc1OC,n,n,n,n,n,57.8,n,x
CSc1ccc(CN(C)C(=O)CNC(=O)c2ccc3c(c2)OCO3)cc1,n,n,n,n,n,n,x,x
O=C(Nc1ccncc1)Nc1cccc(F)c1,n,n,n,14,n,n,x,x
Cc1ccccc1NC(=O)Cn1nc(C(=O)O)c2ccccc2c1=O,n,n,n,n,n,n,x,x
CCCCN(C(=O)CSCC(=O)Nc1ccc(C)cc1)c1c(N)n(CC(C)C)c(=O)[nH]c1=O,n,x,n,n,n,n,x,x
Cc1cccc(C)c1NC(=O)c1ccc(-c2ccc(Cl)cc2Cl)o1,n,n,n,n,n,56,46,45
CCOc1ccc(CN(C)C(C)C(=O)NCCc2ccc(F)cc2)cc1 (centres undefined),n,n,n,n,n,n,x,x
Cc1nc2ccc(NC(=O)CCS(=O)(=O)c3ccccc3)cc2s1,n,n,n,n,n,n,x,x
CCCc1nn2c(=O)cc(COc3ccc(NC(=O)c4ccco4)cc3)nc2s1,n,n,n,n,n,74,n,x
O=C(Nc1ccc2c(c1)CCC2)c1cnn2c1NC(c1ccco1)CC2C(F)(F)F (centres undefined),n,n,n,n,n,88.3,54.2,79.3
O=C1NC[C@@H](c2ccccc2)OC(=O)[C@H](Cc2ccc(F)cc2)C/C=C\C[C@H]1CC(=O)N(CCO)Cc1ccccc1,n,x,n,n,n,n,x,x
COc1ccccc1NC(=O)Cn1nnc(-c2ccccc2NC(=O)c2cnccn2)n1,n,n,n,n,n,52,n,x
Cn1c(Cc2ccccc2)[n+](C)c2ccccc21,n,x,n,n,n,n,x,x
SMILES,MPTP inh,CSC inhib,Gli-Sufu block,NR3A LBD binder,Beta cell apopt,Mdm2 MdmX PPI,Mdm2 MdmX conf,Full FLuc ctr
COc1cc(NC(=O)c2cc3c(C)nc4ccccc4c3o2)cc(OC)c1OC,n,n,n,n,n,59,n,x
C=CCNC(=O)Nc1ccc(F)c(Cl)c1,n,n,n,n,n,n,x,x
CSc1c(CC(=O)Nc2ccccc2C(F)(F)F)n(Cc2ccccc2)c2ccccc12,n,n,n,n,n,74,n,107
Cc1ccc(C2CCN(C(=O)Nc3ccccc3)C2)cc1 (centres undefined),n,n,n,n,n,n,x,x
COc1cccc(/C=N/Nc2cc(N3CCOCC3)ncn2)c1O,n,n,n,n,88,73,61,63
COc1ccc(Nc2oc(COc3ccc(OC)cc3)nc2C#N)cc1,n,n,n,n,x,63,80,59
CCOC(=O)c1c(C)nc2sc3c(=O)n(-c4ccc(C(C)=O)cc4)nnc3c2c1-c1ccc(Cl)cc1,n,n,n,n,n,72,50,49
C=CCn1cn[nH]c1=S,n,n,n,n,n,n,x,x
CCn1c(C)nc2cc(-c3nc4n(n3)Cc3ccccc3-4)ccc21,n,92,87,n,n,92,99,51
Cc1ccccc1NC(=S)N1CCN(Cc2ccc3c(c2)OCO3)CC1,n,n,n,n,n,n,x,x
COc1cc(C2C3=C(COC3=O)Oc3cc4c(cc32)OCO4)ccc1OC(C)=O (centres undefined),n,x,n,n,x,x,x,x
Cc1ccc(N(CC(=O)NC(C)(C)C)C(=O)CS(=O)CC(=O)Nc2ccc(F)cc2)cc1 (centres undefined),n,n,n,n,n,n,x,x
Cc1ccc(NC(=O)CSc2ccccc2)cc1S(=O)(=O)N1CCCCC1,n,x,n,n,n,n,x,x
